From the supplement of paper PMC8728848
This is one part of a sample in which the strongest signals are shown more often than they occur.

Tests used:
Assay in all cases: glycan array binding signal (z-score within array); higher = stronger binding
Details in all cases: glycan notation: IUPAC condensed, linker removed
[1] = molecular target: Fuc(a1-2)Gal(b1-3)GlcNAc(b1-2)Man(a1-3)[Fuc(a1-2)Gal(b1-3)GlcNAc(b1-2)Man(a1-6)]Man(b1-4)GlcNAc(b1-4)[Fuc(a1-6)]GlcNAc
In short: (§1)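 Arrays were curated from the Consortium for Functional Glycomics database, 3228 in total, and kept only where the protein sequence was available. Binding is expressed as a within-array Z-score. This score was averaged across arrays of the same protein sequence at different concentrations or buffers and across linkers, and negative values can be read as non-binding.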

[2] = molecular target: Fuc(a1-2)Gal(b1-4)[Fuc(a1-3)]GlcNAc
In short: as §1

[3] = molecular target: Fuc(a1-2)Gal(b1-4)[Fuc(a1-3)]GlcNAc(b1-2)Man(a1-3)[Fuc(a1-2)Gal(b1-4)[Fuc(a1-3)]GlcNAc(b1-2)Man(a1-6)]Man(b1-4)GlcNAc(b1-4)[Fuc(a1-6)]GlcNAc
In short: as §1

[4] = molecular target: Fuc(a1-2)[Gal(a1-3)]Gal
In short: as §1

[5] = molecular target: Fuc(a1-2)[GalNAc(a1-3)]Gal(b1-3)GlcNAc(b1-2)Man(a1-3)[Fuc(a1-2)[GalNAc(a1-3)]Gal(b1-3)GlcNAc(b1-2)Man(a1-6)]Man(b1-4)GlcNAc(b1-4)GlcNAc
In short: as §1

[6] = molecular target: Fuc(a1-2)[GalNAc(a1-3)]Gal(b1-3)GlcNAc(b1-2)Man(a1-3)[Fuc(a1-2)[GalNAc(a1-3)]Gal(b1-3)GlcNAc(b1-2)Man(a1-6)]Man(b1-4)GlcNAc(b1-4)[Fuc(a1-6)]GlcNAc
In short: as §1

[7] = molecular target: Fuc(a1-2)[GalNAc(a1-3)]Gal(b1-3)GlcNAc(b1-6)GalNAc
In short: as §1

[8] = molecular target: Fuc(a1-3)[Gal(b1-4)]GlcNAc6S
In short: as §1

[9] = molecular target: Gal(a1-3)Gal(b1-3)GlcNAc(b1-2)Man
In short: as §1

[10] = molecular target: Gal(a1-4)Gal(b1-4)GlcNAc(b1-2)Man(a1-3)[Gal(a1-4)Gal(b1-4)GlcNAc(b1-2)Man(a1-6)]Man(b1-4)GlcNAc(b1-4)GlcNAc
In short: as §1

[11] = molecular target: Gal(b1-3)Gal
In short: as §1

[12] = molecular target: Gal(b1-3)GlcNAc(b1-2)Man(a1-3)[Gal(b1-3)GlcNAc(b1-2)Man(a1-6)]Man(b1-4)GlcNAc(b1-4)[Fuc(a1-6)]GlcNAc
In short: as §1

[13] = molecular target: Gal(b1-3)GlcNAc(b1-2)Man(a1-3)[GlcNAc(b1-4)][Gal(b1-3)GlcNAc(b1-2)Man(a1-6)]Man(b1-4)GlcNAc(b1-4)GlcNAc
In short: as §1

[14] = molecular target: Gal(b1-4)GalNAc(a1-3)[Fuc(a1-2)]Gal(b1-4)GlcNAc
In short: as §1

[15] = molecular target: Gal(b1-4)GlcNAc(b1-2)Man
In short: as §1

[16] = molecular target: Gal(b1-4)GlcNAc(b1-2)Man(a1-3)[GlcNAc(b1-2)Man(a1-6)]Man(b1-4)GlcNAc(b1-4)GlcNAc
In short: as §1

[17] = molecular target: Gal(b1-4)GlcNAc(b1-2)[Gal(b1-4)GlcNAc(b1-4)]Man(a1-3)[Gal(b1-4)GlcNAc(b1-2)Man(a1-6)]Man(b1-4)GlcNAc(b1-4)GlcNAc
In short: as §1

[18] = molecular target: Gal(b1-4)GlcNAc(b1-3)Gal(b1-4)GlcNAc(b1-2)Man(a1-3)[Gal(b1-4)GlcNAc(b1-3)Gal(b1-4)GlcNAc(b1-2)Man(a1-6)]Man(b1-4)GlcNAc(b1-4)[Fuc(a1-6)]GlcNAc
In short: as §1

[19] = molecular target: Gal(b1-4)GlcNAc(b1-3)Gal(b1-4)GlcNAc(b1-3)Gal(b1-4)GlcNAc(b1-3)Gal(b1-4)GlcNAc(b1-2)Man(a1-3)[Gal(b1-4)GlcNAc(b1-3)Gal(b1-4)GlcNAc(b1-3)Gal(b1-4)GlcNAc(b1-3)Gal(b1-4)GlcNAc(b1-2)Man(a1-6)]Man(b1-4)GlcNAc(b1-4)[Fuc(a1-6)]GlcNAc
In short: as §1

[20] = molecular target: Gal(b1-4)GlcNAc(b1-3)Gal(b1-4)GlcNAc(b1-3)Gal(b1-4)GlcNAc(b1-3)Gal(b1-4)GlcNAc(b1-3)Gal(b1-4)GlcNAc(b1-2)Man(a1-3)[Gal(b1-4)GlcNAc(b1-3)Gal(b1-4)GlcNAc(b1-3)Gal(b1-4)GlcNAc(b1-3)Gal(b1-4)GlcNAc(b1-3)Gal(b1-4)GlcNAc(b1-2)Man(a1-6)]Man(b1-4)GlcNAc(b1-4)[Fuc(a1-6)]GlcNAc
In short: as §1

[21] = molecular target: Gal(b1-4)GlcNAc(b1-6)GalNAc
In short: as §1

[22] = molecular target: Gal3S(b1-3)GalNAc
In short: as §1

[23] = molecular target: Gal3S(b1-3)GlcNAc
In short: as §1

[24] = molecular target: Gal3S(b1-4)Glc
In short: as §1

[25] = molecular target: GalNAc(b1-3)Gal(a1-4)Gal(b1-4)GlcNAc
In short: as §1

[26] = molecular target: GalNAc3S(b1-4)GlcNAc
In short: as §1

[27] = molecular target: GlcNAc(a1-4)Gal(b1-4)GlcNAc(b1-3)Gal(b1-4)GlcNAc(b1-3)Gal(b1-4)GlcNAc
In short: as §1

[28] = molecular target: GlcNAc(b1-2)[GlcNAc(b1-4)]Man(a1-3)[GlcNAc(b1-2)Man(a1-6)]Man(b1-4)GlcNAc(b1-4)GlcNAc
In short: as §1

[29] = molecular target: GlcNAc(b1-2)[GlcNAc(b1-6)]Man(a1-6)[GlcNAc(b1-4)][GlcNAc(b1-2)Man(a1-3)]Man(b1-4)GlcNAc(b1-4)GlcNAc
In short: as §1

[30] = molecular target: GlcNAc(b1-3)Gal(b1-4)GlcNAc(b1-6)[Gal(b1-3)]GalNAc
In short: as §1

[31] = molecular target: GlcNAc(b1-3)Man
In short: as §1

[32] = molecular target: GlcNAc(b1-4)[GlcNAc(b1-6)]GalNAc
In short: as §1

[33] = molecular target: Man(a1-3)[Man(a1-6)]Man(a1-6)[Man(a1-2)Man(a1-3)]Man(b1-4)GlcNAc(b1-4)GlcNAc
In short: as §1

[34] = molecular target: Neu5Ac(a2-3)Gal(b1-3)GlcNAc(b1-2)[Neu5Ac(a2-3)Gal(b1-3)GlcNAc(b1-4)]Man(a1-6)[Neu5Ac(a2-3)Gal(b1-3)GlcNAc(b1-2)Man(a1-3)]Man(b1-4)GlcNAc(b1-4)GlcNAc
In short: as §1

[35] = molecular target: Neu5Ac(a2-3)Gal(b1-4)GlcNAc(b1-2)Man(a1-3)[GlcNAc(b1-4)][Neu5Ac(a2-3)Gal(b1-4)GlcNAc(b1-2)Man(a1-6)]Man(b1-4)GlcNAc(b1-4)GlcNAc
In short: as §1

[36] = molecular target: Neu5Ac(a2-3)Gal(b1-4)GlcNAc(b1-2)[Neu5Ac(a2-3)Gal(b1-4)GlcNAc(b1-4)]Man(a1-3)[GlcNAc(b1-4)][Neu5Ac(a2-3)Gal(b1-4)GlcNAc(b1-4)Man(a1-6)]Man(b1-4)GlcNAc(b1-4)GlcNAc
In short: as §1

[37] = molecular target: Neu5Ac(a2-3)Gal(b1-4)GlcNAc(b1-6)GalNAc
In short: as §1

[38] = molecular target: Neu5Ac(a2-3)Gal(b1-4)[Fuc(a1-3)]GlcNAc(b1-3)Gal(b1-4)[Fuc(a1-3)]GlcNAc(b1-3)Gal(b1-4)[Fuc(a1-3)]GlcNAc
In short: as §1

[39] = molecular target: Neu5Ac(a2-6)Gal(b1-4)GlcNAc(b1-3)[Neu5Ac(a2-6)Gal(b1-4)GlcNAc(b1-6)]GalNAc
In short: as §1

[40] = molecular target: Neu5Gc(a2-3)Gal(b1-3)GlcNAc
In short: as §1

[41] = molecular target: Neu5Gc(a2-6)Gal(b1-4)GlcNAc
In short: as §1

[42] = molecular target: Neu5Gc(a2-6)GalNAc
In short: as §1

B1: cFel (Cyprinus carpio), P68512 (protein)
chain: LDCTVIDGNLKQIDAGSGSVVGVNNLNETFVLIDNVFTKISGSLKHFSVGPAGQLGVNTANNIFKYQSGGFVQLAGLLKQVDAGGDQIIAGVNMYDDIYCLNMDANNKWPSSNTPWVQINGKLKYYSCGPYSCWGVNSNDQIFIMKDVSSNVCSGSGSFINIPGLLSMIEVATDGSVFGVNSQGNLYQRTGVTRSKPDGTDWISMVACPNGHKHVSFDLGVLWLVCVDGSIRKCILTD
- glycan array binding signal (z-score) [1]: -0.998
- glycan array binding signal (z-score) [2]: 0.152
- glycan array binding signal (z-score) [3]: 3.47
- glycan array binding signal (z-score) [4]: 2.61
- glycan array binding signal (z-score) [5]: 0.309
- glycan array binding signal (z-score) [6]: 3.12
- glycan array binding signal (z-score) [7]: 2.93
- glycan array binding signal (z-score) [8]: 0.043
- glycan array binding signal (z-score) [9]: 0.809
- glycan array binding signal (z-score) [10]: -0.901
- glycan array binding signal (z-score) [11]: -0.479
- glycan array binding signal (z-score) [12]: -1.57
- glycan array binding signal (z-score) [13]: 3.37
- glycan array binding signal (z-score) [14]: 0.995
- glycan array binding signal (z-score) [15]: 0.263
- glycan array binding signal (z-score) [16]: 0.271
- glycan array binding signal (z-score) [17]: 3.29
- glycan array binding signal (z-score) [18]: -0.29
- glycan array binding signal (z-score) [19]: -0.084
- glycan array binding signal (z-score) [20]: 1.98
- glycan array binding signal (z-score) [21]: 1.54
- glycan array binding signal (z-score) [22]: -0.627
- glycan array binding signal (z-score) [23]: -0.636
- glycan array binding signal (z-score) [24]: 1.24
- glycan array binding signal (z-score) [25]: 4.96
- glycan array binding signal (z-score) [26]: -0.547
- glycan array binding signal (z-score) [27]: -0.344
- glycan array binding signal (z-score) [28]: -0.869
- glycan array binding signal (z-score) [29]: -0.817
- glycan array binding signal (z-score) [30]: 1.15
- glycan array binding signal (z-score) [31]: 3.22
- glycan array binding signal (z-score) [32]: -0.003
- glycan array binding signal (z-score) [33]: 0.309
- glycan array binding signal (z-score) [34]: 0.972
- glycan array binding signal (z-score) [35]: 3.12
- glycan array binding signal (z-score) [36]: -0.578
- glycan array binding signal (z-score) [37]: -0.95
- glycan array binding signal (z-score) [38]: -1.09
- glycan array binding signal (z-score) [39]: 3.16
- glycan array binding signal (z-score) [40]: 2.89
- glycan array binding signal (z-score) [41]: -1.34
- glycan array binding signal (z-score) [42]: 0.828
